The nature of assay [1]: NCI Yeast Anticancer Drug Screen. Data for the rad50 strain (AID 155).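 Note: 0% = growth of vehicle-only cultures of the same strain.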 The settings on record: S. cerevisiae rad50 strain growth inhibition, active compounds read high. The procedure, abridged:
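Genetically altered yeast (DNA repair pathway); compound treatment; growth inhibition vs vehicle ctrl.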

A short description of assay [2]: NCI Yeast Anticancer Drug Screen. Data for the mec2-1 strain (AID 157). Conditions: S. cerevisiae mec2-1 strain, active compounds read high. Summed up:
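Each compound was tested on mec2-1 yeast, a strain altered in DNA damage repair or cell cycle control. Growth inhibition is reported relative to vehicle.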

Assay [3] in a line: NCI Yeast Anticancer Drug Screen. Data for the sgs1 mgt1 strain (AID 161).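 Note: 0% = growth of cultures given vehicle only.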 The settings on record: S. cerevisiae sgs1 mgt1 strain, active compounds read high. The procedure, abridged:
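Genetically altered yeast, compound exposure, growth inhibition relative to vehicle.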

The nature of assay [4]: NCI Yeast Anticancer Drug Screen. Data for the cln2 rad14 strain (AID 165).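 Note: 0% = growth equal to vehicle treated cultures.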 The settings on record: S. cerevisiae cln2 rad14 strain, active compounds read high. The procedure, abridged:
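Test compounds were added to cln2 rad14 yeast cultures; inhibition of growth was then determined by comparison with vehicle treatment.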

Assay [5] can be described thus: NCI Yeast Anticancer Drug Screen. Data for the bub3 strain (AID 167). Conditions: S. cerevisiae bub3 mutant strain, active compounds read high. The procedure, abridged:
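Yeast carrying a defined mutation is treated with each compound, and growth is compared with that of vehicle-exposed cells to give inhibition.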

Assay [6] in a line: NCI Yeast Anticancer Drug Screen. Data for the mlh1 rad18 strain (AID 175). Conditions: S. cerevisiae mlh1 rad18 strain growth inhibition, active compounds read high. Summed up: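 Inhibition values reflect reduced growth of mutant yeast versus vehicle-treated controls following compound exposure; the mutations affect DNA damage repair.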
[7] abbreviates: at 5.0 µM (retest, dose inferred, filed as 0.5).
[8] abbreviates: at 50.0 µM (retest, dose inferred, filed as 5.0).

This is part of a sample that, as a whole, favours compounds with a hit. Of some 79,000 tested, about 15% had one in any assay. Unmarked numbers belong to inactive results. The source made the active and inactive calls. Cut-off read from the data, not from the text of the source: active = growth inhibition above about 70%; inactive = the rest.

`CCOc1ccc(C(C[N+](=O)[O-])Sc2ccccc2N)cc1` (configuration not stated): the growth inhibition is 36% in assay [1] (setting [7]); 47% in assay [1] (setting [8]); 73.5% (active) in assay [1] (at 50.0 µM); 36% in assay [2] (setting [7]); 46% in assay [2] (setting [8]); 92.1% (active) in assay [2] (at 50.0 µM). In addition, the growth inhibition is 42% in assay [3] (setting [7]); 57% in assay [3] (setting [8]); 92.7% (active) in assay [3] (at 50.0 µM); 29% in assay [4] (setting [7]); 29% in assay [4] (setting [8]); 83.9% (active) in assay [4] (at 50.0 µM). Moreover, the growth inhibition was 32% in assay [5] (setting [7]); 72% (active) in assay [5] (setting [8]); 91.7% (active) in assay [5] (at 50.0 µM); 45% in assay [6] (setting [7]); 59% in assay [6] (setting [8]); 87% (active) in assay [6] (at 50.0 µM).

Regarding `O=C(/C=C/c1ccccc1)c1ccccc1O`, the growth inhibition is 9% in assay [1] (setting [7]); 78% (active) in assay [1] (setting [8]); 98.5% (active) in assay [1] (at 50.0 µM); 4% in assay [2] (setting [7]); 49% in assay [2] (setting [8]); 99.2% (active) in assay [2] (at 50.0 µM). For the same molecule, the growth inhibition in assay [3] (setting [7]) is 4%; in assay [3] (setting [8]), 55%; in assay [3] (at 50.0 µM), 46%; in assay [4] (setting [7]), 2%; in assay [4] (setting [8]), 40%; in assay [4] (at 50.0 µM) it was 53.6%. For the same molecule, the growth inhibition in assay [5] (setting [7]) is 1%; in assay [5] (setting [8]), 80% (active); in assay [5] (at 50.0 µM) it was 49.1%; in assay [6] (setting [7]), 1%; in assay [6] (setting [8]) it was 78% (active); in assay [6] (at 50.0 µM), 45.6%.

Turning to `Cc1cc(=O)oc2cc(O)cc(O)c12`, the growth inhibition in assay [1] (setting [7]) is 0%; in assay [1] (setting [8]), -1%; in assay [1] (at 50.0 µM), 16.5%; in assay [2] (setting [7]) it was -4%; in assay [2] (setting [8]) it was -2%; in assay [2] (at 50.0 µM), -8.95%. In addition, the growth inhibition in assay [3] (setting [7]) was -11%; in assay [3] (setting [8]), -4%; in assay [3] (at 50.0 µM) it was -8.8%; in assay [4] (setting [7]) it was 0%; in assay [4] (setting [8]), -11%; in assay [4] (at 50.0 µM) it was -18.6%. For the same molecule, the growth inhibition was -3% in assay [5] (setting [7]); 6% in assay [5] (setting [8]); -14.7% in assay [5] (at 50.0 µM); -5% in assay [6] (setting [7]); 1% in assay [6] (setting [8]); 6.8% in assay [6] (at 50.0 µM).

On to `CC(C)N=C(N)/N=C(\N)Nc1ccc2ccc3ccccc3c2c1`, for which the growth inhibition is 3% in assay [1] (setting [7]); 99% (active) in assay [1] (setting [8]); 99.8% (active) in assay [1] (at 50.0 µM); -9% in assay [2] (setting [7]); 99% (active) in assay [2] (setting [8]); 25.1% in assay [2] (at 50.0 µM). The growth inhibition is 12% in assay [3] (setting [7]); 100% (active) in assay [3] (setting [8]); 99.7% (active) in assay [3] (at 50.0 µM); 3% in assay [4] (setting [7]); 100% (active) in assay [4] (setting [8]); 99.5% (active) in assay [4] (at 50.0 µM). Besides, the growth inhibition in assay [5] (setting [7]) was 27%; in assay [5] (setting [8]), 99% (active); in assay [5] (at 50.0 µM) it was 46.3%; in assay [6] (setting [7]) it was 41%; in assay [6] (setting [8]), 99% (active); in assay [6] (at 50.0 µM), 99.7% (active).

`CC1(C)CCCC2=C1C(=O)N(SC(Cl)(Cl)Cl)C2=O`: the growth inhibition in assay [1] (setting [7]) is 98% (active); in assay [1] (setting [8]) it was 99% (active); in assay [1] (at 50.0 µM) it was 90.3% (active); in assay [2] (setting [7]), 99% (active); in assay [2] (setting [8]) it was 99% (active); in assay [2] (at 50.0 µM) it was 93.1% (active). For the same molecule, the growth inhibition in assay [3] (setting [7]) was 100% (active); in assay [3] (setting [8]), 99% (active); in assay [3] (at 50.0 µM), 90.5% (active); in assay [4] (setting [7]), 99% (active); in assay [4] (setting [8]) it was 99% (active); in assay [4] (at 50.0 µM), 91.3% (active). Moreover, the growth inhibition in assay [5] (setting [7]) is 100% (active); in assay [5] (setting [8]), 99% (active); in assay [5] (at 50.0 µM), 89.9% (active); in assay [6] (setting [7]), 98% (active); in assay [6] (setting [8]), 99% (active); in assay [6] (at 50.0 µM), 90.1% (active).

Consider `CCCCN(CCCC)CCCCCCCCCCO`, for which the growth inhibition in assay [1] (setting [7]) is -2%; in assay [1] (setting [8]), -2%; in assay [1] (at 50.0 µM) it was 45.4%; in assay [2] (setting [7]) it was -1%; in assay [2] (setting [8]), 1%; in assay [2] (at 50.0 µM) it was 36.2%. The growth inhibition in assay [3] (setting [7]) was 1%; in assay [3] (setting [8]) it was 1%; in assay [3] (at 50.0 µM) it was 52.6%; in assay [4] (setting [7]), 2%; in assay [4] (setting [8]), 0%; in assay [4] (at 50.0 µM), 4.2%. Also, the growth inhibition in assay [5] (setting [7]) is 3%; in assay [5] (setting [8]) it was 7%; in assay [5] (at 50.0 µM) it was 70% (active); in assay [6] (setting [7]) it was -1%; in assay [6] (setting [8]), -1%; in assay [6] (at 50.0 µM), 25.4%.

Turning to `CCCC[n+]1c(/C=C\c2c(OC)cc(OC)cc2OC)ccc2ccccc21`, the growth inhibition in assay [1] (setting [7]) is 64%; in assay [1] (setting [8]), 97% (active); in assay [1] (at 50.0 µM), 88.8% (active); in assay [2] (setting [7]) it was 61%; in assay [2] (setting [8]) it was 99% (active); in assay [2] (at 50.0 µM), 90.8% (active). Also, the growth inhibition in assay [3] (setting [7]) is 67%; in assay [3] (setting [8]) it was 99% (active); in assay [3] (at 50.0 µM), 91.7% (active); in assay [4] (setting [7]) it was 56%; in assay [4] (setting [8]) it was 99% (active); in assay [4] (at 50.0 µM), 89.7% (active). Moreover, the growth inhibition in assay [5] (setting [7]) is 86% (active); in assay [5] (setting [8]), 98% (active); in assay [5] (at 50.0 µM), 90.1% (active); in assay [6] (setting [7]) it was 44%; in assay [6] (setting [8]) it was 97% (active); in assay [6] (at 50.0 µM), 88% (active).

`Fc1ccc(NCCS)cc1`: the growth inhibition in assay [1] (setting [7]) is -18%; in assay [1] (setting [8]) it was 90% (active); in assay [1] (at 50.0 µM), 85.2% (active); in assay [2] (setting [7]) it was -27%; in assay [2] (setting [8]), 95% (active); in assay [2] (at 50.0 µM) it was 87.8% (active). Further, the growth inhibition in assay [3] (setting [7]) was -18%; in assay [3] (setting [8]), 61%; in assay [3] (at 50.0 µM) it was 79.1% (active); in assay [4] (setting [7]) it was -4%; in assay [4] (setting [8]) it was 66%; in assay [4] (at 50.0 µM), 60.2%. In addition, the growth inhibition is 10% in assay [5] (setting [7]); 93% (active) in assay [5] (setting [8]); 86.9% (active) in assay [5] (at 50.0 µM); -31% in assay [6] (setting [7]); 90% (active) in assay [6] (setting [8]); 84.3% (active) in assay [6] (at 50.0 µM).

On to `O=C1/C(=C/c2ccccn2)CCc2ccccc21`, for which the growth inhibition in assay [1] (setting [7]) was 30%; in assay [1] (setting [8]), 94% (active); in assay [1] (at 50.0 µM), 84.7% (active); in assay [2] (setting [7]), 17%; in assay [2] (setting [8]), 95% (active); in assay [2] (at 50.0 µM), 89.5% (active). The growth inhibition in assay [3] (setting [7]) was 11%; in assay [3] (setting [8]), 85% (active); in assay [3] (at 50.0 µM) it was 83.4% (active); in assay [4] (setting [7]), 32%; in assay [4] (setting [8]), 92% (active); in assay [4] (at 50.0 µM) it was 46.2%. The growth inhibition was -8% in assay [5] (setting [7]); 98% (active) in assay [5] (setting [8]); 89.4% (active) in assay [5] (at 50.0 µM); -15% in assay [6] (setting [7]); 97% (active) in assay [6] (setting [8]); 84.2% (active) in assay [6] (at 50.0 µM).
